For 24 molecules, Potency and max response results are on record in PubChem BioAssay (NCATS).

Records with an inconclusive call do not appear. A number with no mark means an inactive call. Active and inactive are the calls of the source. Calls follow the shape of the dose curve; as a rule, active = well fitted inhibition curve with a large enough effect; inconclusive = small, poorly fitted or top-dose-only effect; inactive = flat fitted curve, though single readings scatter.

The test system of assay [1] is PC26. Briefly: qHTS profiling for inhibitors of Plasmodium falciparum proliferation (AID 504749). Also: potency is read from the fitted curve at half-maximal effect. The following applies: P. falciparum in erythrocytes, SYBR Green DNA, 72 h; series mostly up to 28.7 µM. A digest of the protocol: (§1)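 P. falciparum-infected erythrocytes (0.3% parasitemia, 2.5% hematocrit final) were exposed to compounds for 72 h at 37 C in 5% CO2, then lysed with SYBR Green buffer overnight at room temperature; parasite DNA fluorescence was normalized to artemisinin and DMSO controls.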
(In general: qHTS replaces the single test concentration by a dilution series.)

For assay [2], the system named is PC49. Described as above. The following applies: P. falciparum in erythrocytes, SYBR Green DNA, 72 h; series mostly up to 28.7 µM. A digest of the protocol: as §1
The test system of assay [3] is SC27B. The assay is described as above. The following applies: P. falciparum in erythrocytes, SYBR Green DNA, 72 h; series mostly up to 28.7 µM. Put shortly:
as §1

Assay [4] concerns TAB113. The assay is described as above. The following applies: P. falciparum in erythrocytes, SYBR Green DNA, 72 h; series mostly up to 28.7 µM. Put shortly:
as §1

The subject of assay [5] is TAB165. The assay is described as above. The following applies: P. falciparum in erythrocytes, SYBR Green DNA, 72 h; series mostly up to 28.7 µM. Put shortly: as §1
Assay [6] deals with W2. Described as above. The following applies: P. falciparum in erythrocytes, SYBR Green DNA, 72 h; series mostly up to 28.7 µM. Put shortly:
as §1

The test system of assay [7] is KB-3-1. Briefly: Cytotoxic Profiling of Annotated Libraries Using Quantitative High-Throughput Screening (AID 1296008). Also: % is scaled to controls: 0 for no effect and ±100 for the full control effect. The conditions noted are these: Five cell lines viability, CellTiter-Glo ATP luminescence, 48-72 h; max response: stronger effect = lower value. Put shortly: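 Compounds were pin-transferred onto cells and incubated 48 or 72 hr at 37 degree Celsius, 95% humidity. CellTiter-Glo was added, plates sat 10 min at room temperature, then ATP-coupled luminescence was imaged as the viability read-out.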
For orientation: In ATP-based viability assays light output follows the ATP content of the culture.

The subject of assay [8] is TAB109. In words: qHTS profiling for inhibitors of Plasmodium falciparum proliferation (AID 504749). Also: potency is read from the fitted curve at half-maximal effect. The following applies: P. falciparum in erythrocytes, SYBR Green DNA, 72 h; series mostly up to 28.7 µM. A digest of the protocol:
as §1
Also: nearly all actives have a fitted effect of over 60% in size.

For `CCC(C)(S(=O)(=O)CC)S(=O)(=O)CC`, the Potency result in assay [1], in assay [2], in assay [3], in assay [4], in assay [5] and in assay [6] was “inactive” each time. For the same molecule, in assay [7], the max response is -12.7%.

In the case of `FC(F)OC(F)(F)C(F)Cl` (stereo not drawn), the Potency entry in assay [1], in assay [2], in assay [3], in assay [8], in assay [4] and in assay [5] was “inactive” throughout. Moreover, in assay [6], the Potency entry is “inactive”. Besides, in assay [7], the max response was -1.37%.

`CCCCCCCCOC(=O)c1ccccc1C(=O)OCCCCCCCC`: the Potency entry in assay [1], in assay [2], in assay [3], in assay [8], in assay [4] and in assay [5] was “inactive” each time. Further, in assay [6], the Potency entry was “inactive”. Further, the max response in assay [7] is -10%.

With `CNC(=O)OCC[N+](C)(C)C`, the Potency result in assay [1], in assay [2], in assay [3], in assay [8], in assay [4] and in assay [5] was “inactive” throughout. Further, in assay [6], the Potency result is “inactive”. The max response in assay [7] is 5.31%.

Take `O=C(NC(=O)c1c(F)cccc1F)Nc1ccc(Cl)c(Oc2ncc(C(F)(F)F)cc2Cl)c1`: the Potency entry in assay [1], in assay [2], in assay [3], in assay [8], in assay [4] and in assay [6] was “inactive” in each case. Further, in assay [7], the max response was -5.7%.

Regarding `O=CC=O`, the Potency result in assay [1], in assay [2], in assay [3], in assay [8], in assay [4] and in assay [5] was “inactive” in each case. In addition, the Potency entry in assay [6] was “inactive”. The max response in assay [7] is -15.6%.

Turning to `ClC1C(Cl)C(Cl)C(Cl)C(Cl)C1Cl` (stereo not drawn), the Potency result in assay [1], in assay [2], in assay [3], in assay [8], in assay [4] and in assay [5] was “inactive” in each case. For the same molecule, the Potency result in assay [6] was “inactive”. Moreover, the max response in assay [7] is 2.37%.

Turning to `O=C/C=C/c1ccccc1`, the Potency entry in assay [1], in assay [2], in assay [3], in assay [8], in assay [4] and in assay [5] was “inactive” each time. The Potency entry in assay [6] is “inactive”. Further, the max response in assay [7] is 17.4%.

As for `CC(C)CCON=O`, the Potency entry in assay [1], in assay [2], in assay [3], in assay [8], in assay [4] and in assay [5] was “inactive” each time. In assay [6], the Potency entry was “inactive”. In assay [7], the max response was 10.4%.

On to `C=CCN1CC[C@]23c4c5ccc(O)c4O[C@H]2[C@@H](O)C=C[C@H]3[C@H]1C5`, for which the Potency entry in assay [1], in assay [2], in assay [3], in assay [8], in assay [4] and in assay [5] was “inactive” in each case. Further, the Potency entry in assay [6] is “inactive”. Moreover, the max response in assay [7] is 10.7%.

With `C=CCN(C1=NCCN1)c1c(Cl)cccc1Cl`, the Potency result in assay [1], in assay [2], in assay [3], in assay [8], in assay [4] and in assay [5] was “inactive” throughout. In assay [6], the Potency entry is “inactive”. Further, the max response in assay [7] is 1.74%.

For `O=C(CS(=O)C(c1ccccc1)c1ccccc1)NO` (stereo not drawn), the Potency result in assay [1], in assay [2], in assay [3], in assay [4], in assay [5] and in assay [6] was “inactive” each time. The max response in assay [7] was -1.93%.

As for `O=c1[nH]c(=O)n(Cl)c(=O)n1Cl`, the Potency result in assay [1], in assay [2], in assay [3], in assay [8], in assay [4] and in assay [5] was “inactive” in each case. In assay [6], the Potency entry was “inactive”. The max response in assay [7] was 7.09%.

For `NCC(O)c1cccc(O)c1` (stereo not drawn), the Potency entry in assay [1], in assay [2], in assay [3], in assay [8], in assay [4] and in assay [5] was “inactive” throughout. Also, the Potency result in assay [6] was “inactive”. For the same molecule, the max response in assay [7] is 1.34%.

Regarding `N#CC(C#N)=Cc1cc(O)c(O)c(O)c1`, the Potency in assay [1] was 8.49 µM (active); in assay [8], 3.98 µM (active); in assay [5], 7.94 µM (active). Moreover, the max response in assay [7] was -23.8%.

Take `O=P(O)(O)C(Cl)(Cl)P(=O)(O)O`: the Potency result in assay [1], in assay [2], in assay [3], in assay [8], in assay [4] and in assay [5] was “inactive” throughout. In assay [6], the Potency result was “inactive”. Moreover, in assay [7], the max response is -7.13%.

Take `CCCC(C)(COC(N)=O)COC(=O)NC1CC1` (stereo not drawn): the Potency entry in assay [1], in assay [2], in assay [3], in assay [4], in assay [5] and in assay [6] was “inactive” each time. Moreover, the max response in assay [7] is -23.5%.

For the molecule `COCC(C)N(C(=O)CCl)c1c(C)csc1C` (stereo not drawn), the Potency entry in assay [1], in assay [2], in assay [3], in assay [8], in assay [4] and in assay [5] was “inactive” in each case. The Potency entry in assay [6] is “inactive”. In addition, the max response in assay [7] was -0.17%.

For the molecule `CCCCCl`, the Potency result in assay [2], in assay [3], in assay [8], in assay [4] and in assay [5] was “inactive” in each case. Further, the max response in assay [7] is -7.35%.

`c1ccc(C2(N3CCCC3)CCCCC2)cc1`: the Potency in assay [1] is 13.5 µM (active); in assay [8], 7.94 µM (active); in assay [5], 12.6 µM (active); in assay [6], 7.57 µM (active). In addition, the max response in assay [7] is 2%.

For the molecule `O=[N+]([O-])c1ccc(F)c([N+](=O)[O-])c1`, the Potency result in assay [1], in assay [2], in assay [3], in assay [8], in assay [4] and in assay [5] was “inactive” throughout. The Potency entry in assay [6] was “inactive”. For the same molecule, the max response in assay [7] is -19.8%.

Regarding `O=Cc1ccco1`, the Potency entry in assay [1], in assay [2], in assay [3], in assay [8], in assay [4] and in assay [6] was “inactive” throughout. The max response in assay [7] is 3.99%.

As to `O=C1CCO1`, the Potency result in assay [1], in assay [2], in assay [3], in assay [8], in assay [4] and in assay [5] was “inactive” throughout. In addition, the Potency entry in assay [6] was “inactive”. Moreover, the max response in assay [7] was -17.3%.

For `CN1c2ccccc2C(NCCCCCCC(=O)O)c2ccc(Cl)cc2S1(=O)=O` (stereo not drawn), the Potency result in assay [1], in assay [2], in assay [3], in assay [8], in assay [4] and in assay [5] was “inactive” each time. The Potency entry in assay [6] is “inactive”. For the same molecule, the max response in assay [7] was -15.2%.
